Screening results deposited in PubChem by several laboratories.
The list is not random: actives were taken first. Their share in the collection is about 4.7%.
ATG4B inhibitor: blocks human ATG4B protease cleavage of LC3 substrate; inhibition, % at 8.33 µM; hit rate 0.51% among 340,000; ATG4B cleavage of LC3-PLA2, NBD-HPC fluorescence, 1 h; AID 504462; Q9Y4P1; in the data active = inhibition above about 40%
Target sequence (Q9Y4P1 whole entry, looked up): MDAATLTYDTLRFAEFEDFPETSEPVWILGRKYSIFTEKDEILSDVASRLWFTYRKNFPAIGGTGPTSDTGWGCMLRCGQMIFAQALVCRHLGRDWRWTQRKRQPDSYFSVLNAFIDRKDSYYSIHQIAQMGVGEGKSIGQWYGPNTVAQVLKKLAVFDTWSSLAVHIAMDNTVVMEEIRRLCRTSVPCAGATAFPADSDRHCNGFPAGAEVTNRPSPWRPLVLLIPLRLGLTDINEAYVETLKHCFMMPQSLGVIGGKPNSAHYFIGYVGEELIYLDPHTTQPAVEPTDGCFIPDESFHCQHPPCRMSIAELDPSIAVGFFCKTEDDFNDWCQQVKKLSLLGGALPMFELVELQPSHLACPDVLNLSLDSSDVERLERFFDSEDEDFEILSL
SKKanGAS inh: SKKanGAS growth inhibition; AID 1662; inhibition, % at 7.5 µM; hit rate 1.3% among 300,000; S. pyogenes SKKanGAS, kanamycin growth, BacTiter-Glo, 6 h;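 active = mean replicate score, as percent of positive control median, at least 50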;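 note: strain carries kanamycin resistance gene driven by streptokinase promoter and grows in 40 µg/ml kanamycin; loss of luminescence reflects streptokinase promoter inhibition or plain growth inhibition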
tim23-1 inh: growth inhibitors of tim23-1 mutant yeast | inhibition, % at 20 µM | AID 463212 | hit rate 1.3% among 330,000 | S. cerevisiae tim23-1 growth, BacTiter-Glo luminescence, 24 h;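 active = growth inhibition of the mutant yeast at or above 50%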;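 note: temperature-sensitive mutant grown at 25 °C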
tim10-1 inh: growth inhibitors of tim10-1 mutant yeast; S. cerevisiae tim10-1 ts strain growth, BacTiter-Glo, 24 h; inhibition, % at 20 µM; hit rate 2.2% among 330,000;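 active = inhibition of at least 40%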;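 note: mutant grown at 25 °C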
TIM10 inh: inhibits growth of TIM10 yeast strain | AID 463195 | S. cerevisiae TIM10 strain growth, BacTiter-Glo luminescence, 24 h | inhibition, % at 10 µM | hit rate 1.4% among 330,000;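 active = inhibition of 40% or more at the single tested concentration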;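 note: wild-type TIM10 isogenic control strain grown at permissive 25 °C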
PfHsp90 set2: growth inhibition of yeast expressing Plasmodium Hsp90. hit rate 0.32% among 310,000. inhibition, % at 9.4 µM. S. cerevisiae expressing PfHsp90, BacTiter-Glo ATP, 48 h; yeast lacking PDR1 and PDR3 efflux regulators;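 active = every replicate shows inhibition above about 80%, whatever the replicate mean, limit read from the data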
tim10 confirm: confirmation of TIM10 yeast growth inhibitors; S. cerevisiae tim10 strain growth, BacTiter-Glo luminescence, 24 h; hit rate 63% among 4,600; shares compounds with TIM10 inh; AID 463215; inhibition, % at 10 µM;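 active = inhibition of yeast growth at or above a set limit in either of two replicates at 10 µM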; note: this counterscreen used the strain with wild-type TIM10
Of the large screens only hits and unclear results are named; the others gave an inactive call (follow-up assays come after a bar, where shown).

OCCNc1nc(Nc2ccc(Br)cc2)nc2ccccc12	TIM10 inh 43 (no result: PfHsp90 set2) | tim10 confirm inactive
COc1ccccc1N1CCN(C(=O)c2cc(C(=O)N3CCN(c4ccccc4OC)CC3)cc([N+](=O)[O-])c2)CC1	none
C(=N\N1CCN(C2c3ccccc3-c3ccccc32)CC1)/c1cccnc1	none
Cc1cc(O)cc2c(=O)c3ccccc3sc12	TIM10 inh 60 | tim10 confirm 55
CCn1c(=O)c2c(nc3n2CCCN3Cc2ccccc2)n(C)c1=O	none
COc1ccc(NC(=O)N(C)C[C@H]2Oc3ccc(NS(=O)(=O)c4cn(C)cn4)cc3C(=O)N([C@H](C)CO)C[C@@H]2C)cc1	none (no result: SKKanGAS inh, tim23-1 inh, tim10-1 inh, TIM10 inh)
c1ccc(OCCOCCN2CCN(C(c3ccccc3)c3ccccc3)CC2)cc1	TIM10 inh 43 | tim10 confirm inactive
N#C/C(=C/c1cccs1)c1nc2ccccc2[nH]1	TIM10 inh 50 | tim10 confirm inactive
Cc1cccc(Cn2c(=O)c3c(nc4n3CCCN4Cc3ccccc3)n(C)c2=O)c1	TIM10 inh 55 | tim10 confirm inactive
CCCCc1ccc(NC(=S)NCCc2ccc(F)cc2)cc1	SKKanGAS inh inconclusive, TIM10 inh 42 (no result: PfHsp90 set2) | tim10 confirm inactive
O=C(Nc1ccc(Cl)c(Cl)c1)O/N=C/c1ccncc1	SKKanGAS inh 56, TIM10 inh 43 | tim10 confirm inactive
COc1cc(OC)cc(C(=O)Oc2c(CN3CCOCC3)cc(Cl)c3cccnc23)c1	none
COc1ccc(N2C(=O)C(Cl)=C(N3CCCC3)C2=O)cc1	none
CC(C)(C)C(=O)O/N=C1/C(=O)N(c2ccccc2)c2ccccc21	TIM10 inh 52 (no result: PfHsp90 set2) | tim10 confirm 61
CCOc1ccc2nc3cc(NCc4ccc(OC)cc4)ccc3c(N)c2c1	TIM10 inh 83 | tim10 confirm 75
COc1ccccc1OCC(=O)NNC(=O)c1cnccn1	none
CCOC(=O)CN1C(=O)S/C(=C/c2ccc(N3CCCCC3)o2)C1=O	none
COc1ccc(C2/C=C\CN(C(=O)OCC3c4ccccc4-c4ccccc43)CC(=O)N2Cc2cccc(F)c2)cc1 (stereo not given)	none (no result: SKKanGAS inh)
Cc1nc(P(=O)(c2ccccc2)c2ccccc2)c(N2CCOCC2)o1	none
CCCC(=O)Nc1ccccc1Sc1ncnc2scc(-c3ccccc3)c12	TIM10 inh 47 | tim10 confirm 51
O=C(N/N=C/c1cccs1)c1ccc2ccccc2c1	TIM10 inh 47 | tim10 confirm inactive
COc1cc(C(=S)N2CCOCC2)ccc1OC(=O)c1ccc([N+](=O)[O-])cc1[N+](=O)[O-]	TIM10 inh 44 | tim10 confirm 37
CSc1nc(N)nc(SCC(=O)C23CC4CC(CC(C4)C2)C3)c1C#N	none
Cc1ccc(C(=O)c2oc3ccccc3c2N)cc1	TIM10 inh 47 | tim10 confirm inactive
COc1ccc(OC)c(NC(=S)NCCC(c2ccccc2)c2ccccc2)c1	TIM10 inh 46 | tim10 confirm inactive
